Measured values published in PubChem BioAssay (EPA / NIEHS).
Records with an inconclusive call do not appear. More than one record can exist for a structure, and the calls need not agree. Activity calls are given as the source filed them. The calls were made as follows: active = hit-call score of the fitted dose curve at least 0.9, where 1 is the maximum; inconclusive = response in the unintended direction; inactive = score below 0.9.

target: Cellular tumor antigen p53 (Homo sapiens) (UniProt P04637); assay: TOX21_p53_BLA_p3_ratio: Tox21 HCT-116 p53 Agonism Beta-lactamase Assay, Ratio, Phase 3 (AID 2283596)
Summary of the method: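 HCT116 p53-bla cells (4000/well) given compound in DMSO (217-fold dilution) after 5 h, incubated 16 h at 37C. CCF4-AM substrate 2 h at room temperature; 460/530 nm emission ratio, gain fitted against DMSO.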

Chain of Cellular tumor antigen p53 (Homo sapiens) (P04637 whole entry, looked up): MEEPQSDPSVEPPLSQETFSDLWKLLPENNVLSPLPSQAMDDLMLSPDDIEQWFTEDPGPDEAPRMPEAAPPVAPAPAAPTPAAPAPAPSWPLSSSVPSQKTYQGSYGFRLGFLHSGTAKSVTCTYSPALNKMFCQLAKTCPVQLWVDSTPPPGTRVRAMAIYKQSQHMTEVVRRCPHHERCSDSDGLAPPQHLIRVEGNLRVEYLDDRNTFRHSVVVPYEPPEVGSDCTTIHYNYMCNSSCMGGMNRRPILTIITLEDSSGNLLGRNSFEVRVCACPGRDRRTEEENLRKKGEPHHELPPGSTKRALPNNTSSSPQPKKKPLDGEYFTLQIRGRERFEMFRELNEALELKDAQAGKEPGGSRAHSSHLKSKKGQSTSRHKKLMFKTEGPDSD

Row | Compound | outcome | AC50
1 | COc1ccc(Cl)cc1C | inactive | 
2 | CC(C)(C)c1n[nH]c(=S)n(N)c1=O | inactive | 
3 | CCN(CC)c1ccc(C(=C2C=CC(=[N+](CC)CC)C=C2)c2ccc(S(=O)(=O)O)cc2S(=O)(=O)[O-])cc1 | inactive | 
4 | CCCCCCCCCCCCN(CCCCCCCCCCCC)CCCCCCCCCCCC | inactive | 
5 | CC(C)=CCO | inactive | 
6 | COC(=O)OC | inactive | 
7 | CC1(C)[C@@H]2CC[C@@]1(C)[C@H](O)C2 | inactive | 
8 | Cc1ccccc1C=O | inactive | 
9 | CC[Si](OC(C)=O)(OC(C)=O)OC(C)=O | inactive | 
10 | CCn1c2ccccc2c2cc(N)ccc21 | inactive | 68 µM (active)
11 | CC1(C)[C@H]2CC[C@]1(C)[C@H](O)C2 | inactive | 
12 | O=C1c2ccccc2C(=O)N1SC1CCCCC1 | inactive | 57 µM (active)
